# Source: the supplement of paper PMC8728848
# The full list was thinned out, with the strongest signals kept by preference.
# B1: rCnSL-proA (Clitocybe nebularis) (protein)
# chain: AAFFSLVVLLALLPFGIHASALPSTELTPRVNPNLPGPNDVFVGFRGTNNIVGAIYEKDGIKDTPLNNGADAEMGPGSYITDGLFTARIFASGSAGNNPGTTATVCKIYASGVQWRGAPKGYIPVAYFGNGPTAEQRRQTYLRTLGLPGTAIRFGNLNTNPGQGPTAPRQMVVPPGPLRSLLKASCFPAADTRLPQTLHYFEKRVDWNIITAADSQTWGH
# Legend:
# Experiment in all cases: glycan array binding signal (z-score within array); higher = stronger binding
# Details in all cases: glycan notation: IUPAC condensed, linker removed
# [1] = target: Gal(b1-4)GlcNAc(b1-3)Gal(b1-4)GlcNAc(b1-3)GalNAc
# Procedure, shortened: (§1)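 From the Consortium for Functional Glycomics database, 3228 arrays were curated, keeping only those whose protein sequence was available. Binding is given as a within-array Z-score averaged across arrays sharing a protein sequence and across linkers. Negative Z-scores can be read as non-binding.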
# [2] = target: Gal(b1-4)GlcNAc(b1-3)[Fuc(a1-3)GlcNAc(b1-6)]Gal(b1-4)Glc
# Procedure, shortened: as §1
# [3] = target: Gal(b1-4)GlcNAc6P
# Procedure, shortened: as §1
# [4] = target: Gal6S(b1-4)Glc
# Procedure, shortened: as §1
# [5] = target: GalNAc(a1-3)GalNAc(b1-3)Gal(a1-4)Gal(b1-4)Glc
# Procedure, shortened: as §1
# [6] = target: GalNAc(b1-3)Gal(a1-6)Gal(b1-4)Glc
# Procedure, shortened: as §1
# [7] = target: GalNAc(b1-4)GlcNAc(b1-2)Man(a1-3)[GalNAc(b1-4)GlcNAc(b1-2)Man(a1-6)]Man(b1-4)GlcNAc(b1-4)GlcNAc
# Procedure, shortened: as §1
# [8] = target: GlcNAc(b1-3)Gal(b1-4)GlcNAc(b1-2)Man(a1-3)[GlcNAc(b1-3)Gal(b1-4)GlcNAc(b1-2)Man(a1-6)]Man(b1-4)GlcNAc(b1-4)GlcNAc
# Procedure, shortened: as §1
# [9] = target: GlcNAc(b1-3)Gal(b1-4)GlcNAc(b1-3)Gal(b1-4)GlcNAc(b1-3)Gal(b1-4)GlcNAc(b1-2)Man(a1-3)[GlcNAc(b1-3)Gal(b1-4)GlcNAc(b1-3)Gal(b1-4)GlcNAc(b1-3)Gal(b1-4)GlcNAc(b1-2)Man(a1-6)]Man(b1-4)GlcNAc(b1-4)GlcNAc
# Procedure, shortened: as §1
# [10] = target: GlcNAc(b1-3)Gal(b1-4)GlcNAc(b1-3)Gal(b1-4)GlcNAc(b1-3)Gal(b1-4)GlcNAc(b1-2)Man(a1-3)[GlcNAc(b1-3)Gal(b1-4)GlcNAc(b1-3)Gal(b1-4)GlcNAc(b1-3)Gal(b1-4)GlcNAc(b1-2)Man(a1-6)]Man(b1-4)GlcNAc(b1-4)[Fuc(a1-6)]GlcNAc
# Procedure, shortened: as §1
# [11] = target: GlcNAc(b1-3)[GlcNAc(b1-6)]Gal(b1-4)GlcNAc
# Procedure, shortened: as §1
# [12] = target: GlcNAc(b1-4)GlcNAc(b1-4)GlcNAc
# Procedure, shortened: as §1
# [13] = target: GlcNAc(b1-4)[GlcNAc(b1-6)]GalNAc
# Procedure, shortened: as §1
# [14] = target: GlcNAc(b1-6)Gal(b1-4)GlcNAc
# Procedure, shortened: as §1
# [15] = target: Man(a1-3)[Man(a1-6)]Man(a1-6)[Man(a1-3)]Man(b1-4)GlcNAc(b1-4)GlcNAc
# Procedure, shortened: as §1
# [16] = target: Neu5Ac(a2-3)Gal(b1-3)GalNAc
# Procedure, shortened: as §1
# [17] = target: Neu5Ac(a2-3)Gal(b1-3)GlcNAc(b1-2)Man(a1-3)[Neu5Ac(a2-3)Gal(b1-3)GlcNAc(b1-2)Man(a1-6)]Man(b1-4)GlcNAc(b1-4)GlcNAc
# Procedure, shortened: as §1
# [18] = target: Neu5Ac(a2-3)Gal(b1-3)GlcNAc(b1-6)GalNAc
# Procedure, shortened: as §1
# [19] = target: Neu5Ac(a2-3)Gal(b1-3)[Fuc(a1-4)]GlcNAc(b1-3)Gal(b1-4)[Fuc(a1-3)]GlcNAc
# Procedure, shortened: as §1
# [20] = target: Neu5Ac(a2-3)Gal(b1-4)GlcNAc(b1-3)Gal(b1-4)GlcNAc(b1-3)Gal(b1-4)GlcNAc(b1-2)Man(a1-3)[Neu5Ac(a2-3)Gal(b1-4)GlcNAc(b1-3)Gal(b1-4)GlcNAc(b1-3)Gal(b1-4)GlcNAc(b1-2)Man(a1-6)]GalNAc
# Procedure, shortened: as §1
# [21] = target: Neu5Ac(a2-3)Gal(b1-4)GlcNAc(b1-6)[Neu5Ac(a2-3)Gal(b1-3)]GalNAc
# Procedure, shortened: as §1
# [22] = target: Neu5Ac(a2-3)Gal6S(b1-4)[Fuc(a1-3)]GlcNAc
# Procedure, shortened: as §1
# [23] = target: Neu5Ac(a2-6)Gal(b1-4)Glc
# Procedure, shortened: as §1
# [24] = target: Neu5Ac(a2-6)Gal(b1-4)GlcNAc(b1-2)Man(a1-3)[Man(a1-6)]Man(b1-4)GlcNAc(b1-4)GlcNAc
# Procedure, shortened: as §1
# [25] = target: Neu5Ac(a2-6)Gal(b1-4)GlcNAc(b1-3)Gal(b1-4)GlcNAc
# Procedure, shortened: as §1
# [26] = target: Neu5Ac(a2-6)Gal(b1-4)GlcNAc(b1-6)[Gal(b1-3)]GalNAc
# Procedure, shortened: as §1
# [27] = target: Neu5Ac(a2-8)Neu5Ac(a2-8)Neu5Ac(a2-3)Gal(b1-4)Glc
# Procedure, shortened: as §1
# [28] = target: Neu5Gc(a2-6)Gal(b1-4)GlcNAc
# Procedure, shortened: as §1
binder,measurement,setting,value
B1,glycan array binding signal (z-score),[1],1.57
same,glycan array binding signal (z-score),[2],0.661
same,glycan array binding signal (z-score),[3],-1.27
same,glycan array binding signal (z-score),[4],-0.662
same,glycan array binding signal (z-score),[5],-0.574
same,glycan array binding signal (z-score),[6],0.329
same,glycan array binding signal (z-score),[7],3.42
same,glycan array binding signal (z-score),[8],0.077
same,glycan array binding signal (z-score),[9],-0.215
same,glycan array binding signal (z-score),[10],0.698
same,glycan array binding signal (z-score),[11],-0.723
same,glycan array binding signal (z-score),[12],-0.208
same,glycan array binding signal (z-score),[13],-0.002
same,glycan array binding signal (z-score),[14],-0.312
same,glycan array binding signal (z-score),[15],0.14
same,glycan array binding signal (z-score),[16],-0.476
same,glycan array binding signal (z-score),[17],5.37
same,glycan array binding signal (z-score),[18],0.201
same,glycan array binding signal (z-score),[19],-0.238
same,glycan array binding signal (z-score),[20],4.1
same,glycan array binding signal (z-score),[21],-0.211
same,glycan array binding signal (z-score),[22],-0.672
same,glycan array binding signal (z-score),[23],-0.233
same,glycan array binding signal (z-score),[24],-0.337
same,glycan array binding signal (z-score),[25],-0.269
same,glycan array binding signal (z-score),[26],-0.387
same,glycan array binding signal (z-score),[27],-0.436
same,glycan array binding signal (z-score),[28],-0.088
